# Mdm2-MdmX inh: inhibitors of human Mdm2-MdmX association, primary screen, cell-based, luminescence, split luciferase, SaOS-2, uHTS; inhibition, % at 8 µM; AID 485346, 2010; hit rate 3% among 330,000; SaOS-2 split-luciferase Mdm2/MdmX complementation;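 active = inhibition of at least 50% at 8 µM in the primary screen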
# Target sequence (O15151 whole entry, looked up): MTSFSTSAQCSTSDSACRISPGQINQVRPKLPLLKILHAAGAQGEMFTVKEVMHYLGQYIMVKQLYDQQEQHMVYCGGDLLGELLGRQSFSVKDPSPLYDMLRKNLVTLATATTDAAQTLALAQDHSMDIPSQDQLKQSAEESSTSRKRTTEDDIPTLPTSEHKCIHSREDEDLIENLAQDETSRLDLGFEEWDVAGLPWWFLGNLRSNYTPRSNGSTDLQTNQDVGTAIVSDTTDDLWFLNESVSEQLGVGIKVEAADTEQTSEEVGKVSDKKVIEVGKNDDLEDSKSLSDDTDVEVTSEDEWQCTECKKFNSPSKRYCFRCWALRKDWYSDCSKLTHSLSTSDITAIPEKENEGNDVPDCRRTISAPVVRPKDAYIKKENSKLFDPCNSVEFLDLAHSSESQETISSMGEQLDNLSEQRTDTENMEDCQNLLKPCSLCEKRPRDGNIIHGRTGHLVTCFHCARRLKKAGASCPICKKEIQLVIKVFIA
# Target sequence (Q00987 whole entry, looked up): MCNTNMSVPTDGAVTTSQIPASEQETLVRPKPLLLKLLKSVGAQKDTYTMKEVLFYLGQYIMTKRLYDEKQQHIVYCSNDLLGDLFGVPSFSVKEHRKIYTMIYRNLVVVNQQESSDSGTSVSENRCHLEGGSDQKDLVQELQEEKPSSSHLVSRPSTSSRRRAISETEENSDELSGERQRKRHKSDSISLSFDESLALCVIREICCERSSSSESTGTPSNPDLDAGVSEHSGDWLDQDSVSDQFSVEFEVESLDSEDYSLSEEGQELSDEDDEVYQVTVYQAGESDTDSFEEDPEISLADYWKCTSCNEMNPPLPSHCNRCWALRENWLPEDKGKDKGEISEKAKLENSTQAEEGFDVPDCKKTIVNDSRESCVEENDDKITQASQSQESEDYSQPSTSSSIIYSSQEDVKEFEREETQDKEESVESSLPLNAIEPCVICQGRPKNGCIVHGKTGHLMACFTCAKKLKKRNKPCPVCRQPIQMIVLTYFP
# Beta apoptosis: inhibitors of cytokine-induced beta cell apoptosis, primary screen, luminescence. INS-1E cytokine-induced death, ATP luminescence, 48 h; percent of positive-control rescue, neutral wells zero. protection from apoptosis, % (concentration not given with the values). hit rate 0.8% among 300,000. AID 435005, 2010;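 active = Every replicate reaches about 75%, or at least half do and their mean reaches it too, limit read from the data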;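 note: higher means more ATP so stronger rescue from cytokine killing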
# NTR1 agonist: agonists of human NTR1, primary screen, imaging, U2OS cells, beta-arrestin-GFP, high content; AID 493036, 2011; activation, % at 20 µM; NTR1-U2OS beta-arrestin-GFP spot imaging, agonist mode; hit rate 0.17% among 330,000;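 active = activation at or above 40% of the spot to cytoplasm intensity ratio, with at least 20 cells analyzed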
# 697 NFkB inh: inhibitors of PMA/ionomycin-induced NF-kB reporter, 697 cells, primary screen, B-cell NF-kB inhibitor project, cell-based, luminescence, uHTS. AID 435022, 2010. hit rate 0.33% among 330,000. 697 B-cell NF-kB luciferase reporter, 16 h. inhibition, % at 4 µM; in the data active = inhibition above about 35%
# Jurkat NFkB inh: inhibitors of induced NF-kB luciferase reporter, primary screen, TCR NF-kB activation inhibitor project, cell-based, luminescence, uHTS; inhibition, % at 4 µM; Jurkat, PMA/ionomycin-induced NF-kB luciferase reporter; hit rate 0.53% among 330,000; in the data active = inhibition above about 50%
# Bfl-1 A1 inh: caspase 3/7 activation in MEF A1-2A-BIM cells, primary screen, A1 inhibitor project, cell-based, luminescence, HTS; Caspase-Glo 3/7 luminescence, 3 h; percent of clofoctol response, vehicle zero; caspase activation, % (concentration not given with the values); hit rate 0.066% among 330,000;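 active = over half of replicate activation scores above 10%, or exactly half above 10 with the replicate mean above 10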
# Jurkat NFkB conf: PMA/ionomycin-induced NF-kB reporter inhibitors, Jurkat retest, confirmation, T-cell NF-kB inhibitor project, cell-based, luminescence, single concentration; shares compounds with Jurkat NFkB inh; Jurkat NF-kB luciferase, 16 h; inhibition, % at 4 µM; hit rate 27% among 2,700;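 active = inhibition reaching about 45% at 4 µM in either replicate, limit read from the data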
# 697 NFkB conf: PMA/ionomycin-induced NF-kB reporter inhibitors, 697 retest, confirmation, B-cell NF-kB inhibitor project, cell-based, luminescence, single concentration; shares compounds with 697 NFkB inh; 697 B-cell NF-kB luciferase, 16 h; inhibition, % at 4 µM; hit rate 35% among 2,000; AID 449746, 2010; in the data active = inhibition mostly above about 28%, no sharp cut-off; inactive = mostly below about 22%
# Mdm2 MdmX conf: Mdm2-MdmX complex disruptors, retested hits, confirmation, luminescence, single concentration; shares compounds with Mdm2-MdmX inh; Mdm2-MdmX binding, luminescent assay; inhibition, % at 8 µM; hit rate 55% among 10,000; in the data active = inhibition above about 40%
# Full FLuc ctr: full-length luciferase signal inhibition, confirmation, counter-screen for Mdm2/MdmX interaction inhibitor project, cell-based, single concentration, SaOS-2. shares compounds with Mdm2-MdmX inh. SaOS-2 full-length luciferase counterscreen, luminescence. inhibition, % at 8 µM. hit rate 77% among 6,200. AID 504607, 2011;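 active = mean inhibition at 8 µM reaching about 37%, which flags the compound as non-specific, limit read from the data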;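 note: p53-null SaOS-2 cells with luciferase driven by a doxycycline-inducible promoter; compound on cells about two nights before reading with doxycycline added after day one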
# Hits are given with their value; n = inactive; x = not tested or not shown. Only some compounds are listed: those with a hit (about 3.8% of all), similar ones and a draw of the others.
SMILES,Mdm2-MdmX inh,Beta apoptosis,NTR1 agonist,697 NFkB inh,Jurkat NFkB inh,Bfl-1 A1 inh,Jurkat NFkB conf,Mdm2 MdmX conf,Full FLuc ctr,others
Cc1ccc(-n2nc(C)c(NC(=O)CCl)c2C)cc1C,76,n,n,n,64,n,n,88,n,
O=C(Nc1ccc2c(c1)OCCO2)C(=O)c1c[nH]c2ccccc12,n,n,n,n,n,n,x,x,x,697 NFkB conf=n
COc1ccccc1-c1nnc(NC(=O)c2ccc3c(c2)OCO3)s1,90,n,n,n,57,n,n,66,85,
CCCOc1ccc(/C=C/C(=O)N2CCOCC2)cc1,n,n,n,n,n,n,x,x,x,
CC1=Nc2cc(C(=O)NCCCOC(C)C)ccc2Sc2ccc(C)cc21,63.0,n,n,n,63.7,n,n,52.1,81.3,
Cc1c(Cl)ccc2sc(NC(=O)c3ccco3)nc12,n,n,n,n,n,x,x,x,x,
Cc1ccc(NC(=O)c2cnn(-c3ccccc3)c2C)cc1C,n,n,n,n,n,n,n,x,x,697 NFkB conf=n
CC1=C([N+](=O)[O-])C(c2cccc(Br)c2)C2=C(N1)c1ccccc1C2=O (stereo not given),74,n,n,n,54,n,n,66,84,
N/C(=N\OC(=O)c1ccccc1Cl)c1ccccc1,n,n,n,n,n,n,n,x,x,
O=C(Nc1ccc2ccccc2c1)c1cccc(F)c1,n,n,n,n,n,n,n,x,x,
Cn1ncc2c(O/N=C(\N)c3ccc(C(C)(C)C)cc3)ncnc21,99,110,n,n,101,n,n,100,52,
COc1ccc(C(C(=O)NC2CCCCC2)N(C(=O)CCl)c2ccc(C)cc2)cc1 (stereo not given),98,n,n,95,95,n,n,100,54,697 NFkB conf=n
COc1ccc(NC(=O)CCC(=O)N2CCCC2)c([N+](=O)[O-])c1,n,n,n,n,n,n,x,x,x,
O=[N+]([O-])c1cccc(N/N=C/c2cc([N+](=O)[O-])ccc2O)c1,n,x,n,n,n,n,x,x,x,
CCc1cccc(CC)c1C(OC(C)=O)c1cccnc1 (stereo not given),n,n,n,n,n,n,x,x,x,
CCN1CCN(c2ccc(S(=O)(=O)N3CCCCC3)cc2NC(=O)/C=C/c2ccc([N+](=O)[O-])cc2)CC1,99,n,n,n,52,n,n,92,48,
COc1ccc2cc3cc(C(=O)N4CCCCC4C)oc3nc2c1 (stereo not given),n,n,n,n,n,n,n,x,x,
O=C(O)c1sc2ncccc2c1OCc1ccccc1,n,n,n,n,n,n,x,x,x,
COc1cccc(N/C=C/C(=O)c2ccc(C)cc2)c1,n,n,n,n,n,n,n,x,x,697 NFkB conf=n
N#C/C(=N\Nc1ccc(F)cc1)C(=N)N1CCCCCC1,n,x,n,n,n,n,n,x,x,
O=C(C[n+]1ccccc1)Nc1ccccc1C(F)(F)F,n,n,n,n,n,n,x,x,x,
O=C(CCC1CCCC1)NCCS(=O)(=O)N1CCN(c2ccccc2F)CC1,n,x,n,n,n,n,x,x,x,
CCOc1ccc(-c2cn3ccccc3n2)cc1,n,n,n,n,n,n,n,x,x,
O=C1c2ccccc2NC(c2ccc(-c3ccc(F)cc3)o2)N1O (stereo not given),n,n,n,n,n,n,x,x,x,
O=C(Nc1ccc(N2CCN(C(=O)c3ccccc3)CC2)cc1)c1ccc2c(c1)OCCO2,n,x,n,n,n,n,x,x,x,
SMILES,Mdm2-MdmX inh,Beta apoptosis,NTR1 agonist,697 NFkB inh,Jurkat NFkB inh,Bfl-1 A1 inh,Jurkat NFkB conf,Mdm2 MdmX conf,Full FLuc ctr,others
Cc1cc(C)c2c(N)c(C(=O)Nc3ccc(C)c(C)c3)sc2n1,n,n,n,n,n,n,n,x,x,697 NFkB conf=n
Clc1cccc(-c2nnc(-c3ccccc3)o2)c1,n,n,n,n,n,n,n,x,x,
Cc1cc(N2CCCCC2)nc(NCc2ccccc2)n1,64.7,n,n,n,67.7,n,n,44.7,60.6,
COC(=O)Cn1cnc2c(Cl)nc(F)nc21,n,x,n,n,x,x,x,x,x,
Cc1ccc(COC(=O)c2cc([N+](=O)[O-])ccc2N2CCOCC2)cc1,71,n,n,n,63,n,52,75,87,
O=C(Nc1nc(-c2nc3ccccc3s2)cs1)C1CC1,n,n,n,n,n,n,n,x,x,
CCOC(=O)c1[nH]c(C=O)c(C(=O)OCC)c1C,65.3,n,n,n,59.4,n,n,59.0,71.5,
CCC(=NCCc1c(C)[nH]c2ccc(OC(F)(F)F)cc12)C1=C(O)CC(c2ccccc2)CC1=O (stereo not given),65.7,n,n,n,67.0,n,n,64.0,73.0,
C/C=C/COC(=O)c1[nH]c2c(c1C)C(=O)CC(c1ccco1)C2 (stereo not given),64.9,n,n,n,58.6,n,42.8,56.0,73.0,
CC[C@@]1(O)C(=O)OCc2c1cc1n(c2=O)Cc2cc3c(CN(C)C)c(O)ccc3nc2-1,87.8,n,n,n,73.0,n,95.0,87.9,52.0,697 NFkB conf=n
O=C(c1ccccc1-c1ccccc1)N1CCN(c2ccccn2)CC1,58.8,n,n,n,68.7,n,n,58.1,50.1,
CC[n+]1c(C=C2C=C(C)OC(C)=C2)sc2ccccc21,75.4,x,n,53.3,87.4,x,74.7,70.0,55.6,697 NFkB conf=68.9
CCOC(=O)c1sc(NC(=O)c2ccc(Cl)s2)cc1C,n,x,n,n,n,n,n,x,x,
Cc1ccc(C(=O)/C=C/Nc2ccccc2C(N)=O)cc1,n,n,n,n,n,n,x,x,x,

# Bioassay records as filed in PubChem BioAssay.
